# Whole data set: some 39,000 sequences, median “fluorescence intensity (a.u.)” near 4,300, cut for the highest 2% near 39,000. The full list was thinned out, with the highest values kept by preference.
# Target: T1, OsSMF1 (Oryza sativa, UniProt Q6ZLB0 1-436)
# T1 sequence: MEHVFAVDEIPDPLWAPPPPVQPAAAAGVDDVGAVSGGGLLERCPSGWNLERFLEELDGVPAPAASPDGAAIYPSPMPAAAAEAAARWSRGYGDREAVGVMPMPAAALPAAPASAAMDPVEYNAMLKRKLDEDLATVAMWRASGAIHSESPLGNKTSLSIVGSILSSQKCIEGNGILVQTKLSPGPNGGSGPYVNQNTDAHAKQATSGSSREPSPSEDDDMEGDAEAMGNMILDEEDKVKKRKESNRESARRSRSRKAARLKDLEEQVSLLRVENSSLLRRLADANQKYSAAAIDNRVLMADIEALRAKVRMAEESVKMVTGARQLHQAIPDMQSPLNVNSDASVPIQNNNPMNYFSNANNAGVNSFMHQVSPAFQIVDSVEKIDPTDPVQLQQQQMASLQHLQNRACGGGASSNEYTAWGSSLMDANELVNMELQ
# Assay: protein-binding microarray (RPBM); PBS, 2% BSA, 51.3 ng/ul salmon testes DNA, 50 uM zinc acetate, 200 nM TF, 25 C, 1 h; high values mean tight binding
# Settings: protein: recombinant; tags: N-terminal polyhistidine and DsRed monomer fusion (pET32a); chain copies: 2; label: CyDye5-dUTP incorporated in the synthesized complementary strand; 3' TTTTT single-stranded linker to array surface; dsDNA, one strand shown
# Outline: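 Binding signal here means per-feature fluorescence intensity in arbitrary units. The values were read on an Axon 4000B scanner after a custom Agilent array, double-stranded by primer extension with Cy5-dUTP, was incubated with 200 nM protein at 25 °C for 1 h in PBS with 2% BSA, salmon testes DNA and 50 µM zinc acetate, then washed. The proteins were transcription factors with an N-terminal polyhistidine tag and DsRed, expressed in E. coli BL21-CodonPlus and purified on Ni–NTA.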
row,Sequence,binding signal
1,ACGGGCCGTGCTTGGGCCAGCGGCTCGGCACGTGGGCCGGCGGAGTCACCTAGTGCAG,3480 fluorescence intensity (a.u.)
2,ATAACCGCCCTAATTTACTTTAGCATACGTGGAGTACAAGCGGAGTCACCTAGTGCAG,6900 fluorescence intensity (a.u.)
3,ACATGATTTGTGCTCCATGACCTCTTTCTTCTATTATCTACGGAGTCACCTAGTGCAG,7980 fluorescence intensity (a.u.)
4,GCAGCATCTGTGATCTCTCAGTGGGACCCACGTGTCATTGCGGAGTCACCTAGTGCAG,5010 fluorescence intensity (a.u.)
5,GGATTGACGGGGACGCGGTGGTGGCGCCAACGGATGGACGCGGAGTCACCTAGTGCAG,6220 fluorescence intensity (a.u.)
6,GGGTCATATAGAGACGACGATCAAATTTACCTTATTTTAACGGAGTCACCTAGTGCAG,3240 fluorescence intensity (a.u.)
7,CGCCTTATCCTCCCGCCTTTTCACGTCCCGCCACGCCGACCGGAGTCACCTAGTGCAG,4060 fluorescence intensity (a.u.)
8,AGAGAGGGAAGGGAGGGAGGGAGGGAGGAGGGAGAGATCTCGGAGTCACCTAGTGCAG,6770 fluorescence intensity (a.u.)
9,TCCTTCTATATGTTTGCACTTACGTGGGCCGTATTTATGCCGGAGTCACCTAGTGCAG,9040 fluorescence intensity (a.u.)
10,GACAGTAGCAGCAGTGGACACGTCGATTTCGCAATTCGTGCGGAGTCACCTAGTGCAG,5760 fluorescence intensity (a.u.)
11,CGCCATGGGCGACATCGACATCTACAGCCTCTACACTCCGCGGAGTCACCTAGTGCAG,44200 fluorescence intensity (a.u.)
12,ATGTGATGCATGATGATTAGATATGCTTGCATGTTAATTTCGGAGTCACCTAGTGCAG,3160 fluorescence intensity (a.u.)
13,TCATTTCTAATGTAAATTATCTTTTGCGTAAGTAATTTCTCGGAGTCACCTAGTGCAG,3230 fluorescence intensity (a.u.)
14,CTTTCCCTATCTTTCTCCTCATCATATGTGTCATGATGCACGGAGTCACCTAGTGCAG,9020 fluorescence intensity (a.u.)
15,TTCGCTAACGCCGCGCGTCACGTAGACACGTACTACTAGCCGGAGTCACCTAGTGCAG,49600 fluorescence intensity (a.u.)
16,GGGCCAAATTTTATCGAGAAGATTAGACACGAGTATGGGCCGGAGTCACCTAGTGCAG,47600 fluorescence intensity (a.u.)
17,GTGTGTGTGTGTGCTGCGTGTGCGTGTGCGCGCGCGTGCCCGGAGTCACCTAGTGCAG,5210 fluorescence intensity (a.u.)
18,CCAAAGCTGCGCAGCACCCTGAACGGCACCACACCACGGACGGAGTCACCTAGTGCAG,57400 fluorescence intensity (a.u.)
19,AGATGTGATACATTAGCATTCTAGCACGGCGGTGGCATTGCGGAGTCACCTAGTGCAG,3250 fluorescence intensity (a.u.)
20,AGTAGTGAGGTTGAGGCATAAGTACATTGAATTGAATTGACGGAGTCACCTAGTGCAG,44100 fluorescence intensity (a.u.)
21,TAGTAGATCTAGTATTTTATCTTTAGTCCATCTACCGAGCCGGAGTCACCTAGTGCAG,28500 fluorescence intensity (a.u.)

row,Sequence,binding signal
1,CCGCCTGACACGTGTAAGAGCAAGTTTAATAGTATAGCCCCGGAGTCACCTAGTGCAG,13800 fluorescence intensity (a.u.)
2,GAGAGGACGAAGGGAAAGAGAGAGATGGTGATGACGTGGCCGGAGTCACCTAGTGCAG,31600 fluorescence intensity (a.u.)
3,GGTCAAGAGCGCATCCAGCATGTCGTCGTGTACCTGACCGCGGAGTCACCTAGTGCAG,3720 fluorescence intensity (a.u.)
4,ATTTCATAAAACTGCACATTCTGGGGTTCAAGTTGCAGAACGGAGTCACCTAGTGCAG,3170 fluorescence intensity (a.u.)
5,TGGCAAATAGTTCCGTGATGTCAGCTTGGAAGCATCCTGCCGGAGTCACCTAGTGCAG,6410 fluorescence intensity (a.u.)
6,TCCCTTGTCGACACATGCGTGTCAGCTCCAGGTTTATAACCGGAGTCACCTAGTGCAG,6370 fluorescence intensity (a.u.)
7,ACACTAATTTCAAGGTTGCTCGTGAGTCATAATCCTGACGCGGAGTCACCTAGTGCAG,7720 fluorescence intensity (a.u.)
8,TTCAGCCTGTCATCGTCAATTCGTCATCAGTTCATCGCTCCGGAGTCACCTAGTGCAG,5390 fluorescence intensity (a.u.)
9,CGGTCGGTCCATCGCCCTCCGTCCCCATCCCCACCGTCACCGGAGTCACCTAGTGCAG,41900 fluorescence intensity (a.u.)
10,AATTACAGATTCCGTCAGAAAACTGTGAGACAGATTTATTCGGAGTCACCTAGTGCAG,3290 fluorescence intensity (a.u.)
11,CACTCCTCTGCTGCTCGTCGTCAATGCCATCCTCATCATGCGGAGTCACCTAGTGCAG,3330 fluorescence intensity (a.u.)
12,ACTTCACCAGTTCACCACCGTGGCACTCCCTGGGACTGAACGGAGTCACCTAGTGCAG,3640 fluorescence intensity (a.u.)
13,GCCAACGAGGTCGCGTTCGACAAGGTGAAGGACGCCGGCGCGGAGTCACCTAGTGCAG,39600 fluorescence intensity (a.u.)
14,CTCCTCTCCTCTCTTCTCCACATCCACAAGAAATTTCGTACGGAGTCACCTAGTGCAG,3630 fluorescence intensity (a.u.)
15,CGGCCGCCGCGACACCCGCCGCCACGTCGCCCCGCCACGCCGGAGTCACCTAGTGCAG,9460 fluorescence intensity (a.u.)
16,ATAAAGACCTAGTCAATGGAGTGCCACGTAGGCACCACGTCGGAGTCACCTAGTGCAG,39000 fluorescence intensity (a.u.)
17,ACCAGTCCCAAATCAAACAGTCCTACTAGTTGCATTTTGTCGGAGTCACCTAGTGCAG,47200 fluorescence intensity (a.u.)
18,GTATATATACACGTATACAAAGTTTATATATGACGTATACCGGAGTCACCTAGTGCAG,6040 fluorescence intensity (a.u.)
19,TGTATAATACATGCCCACGCATTCGCGCGGGCTACCCTCCCGGAGTCACCTAGTGCAG,3530 fluorescence intensity (a.u.)
20,ATATTGTCACGTGTCACATGTTAGTTTGTTCAGGAACGGACGGAGTCACCTAGTGCAG,5880 fluorescence intensity (a.u.)
21,CGGCAACAGCGGTGACAACGTGACGACGGGTGACGAGGCGCGGAGTCACCTAGTGCAG,5320 fluorescence intensity (a.u.)

# Source: publication PMC7819943, “Rice protein-binding microarrays: a tool to detect cis-acting elements near promoter regions in rice”
